Assay results taken from PubChem BioAssay (NCI).
About 83,000 compounds went through this panel and 20% of them were active in at least one assay; those are over-represented in the sample as a whole.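 96-well plates, one dose, 48 hours. Percent growth reported; active if below 10.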 Unmarked numbers belong to inactive results. Active and inactive are the calls of the source.

Assays:
Assay in all cases: NCI-60 one-dose screen, 48 h (100 = growth as untreated, 0 = no growth, -100 = all killed)
Settings in all cases: 10 µM unless noted
HCT-15 colon = test system: HCT-15 colon
HT29 colon = test system: HT29 colon
SNB-75 CNS = test system: SNB-75 CNS
SNB-19 CNS = test system: SNB-19 CNS
PC-3 prostate = test system: PC-3 prostate
SK-MEL-5 melanoma = test system: SK-MEL-5 melanoma
LOX IMVI melanoma = test system: LOX IMVI melanoma
SK-MEL-28 melanoma = test system: SK-MEL-28 melanoma
UACC-62 melanoma = test system: UACC-62 melanoma
U251 CNS = test system: U251 CNS

SMILES	growth (HCT-15 colon) [%]	growth (HT29 colon)	growth (SNB-75 CNS)	growth (SNB-19 CNS) [%]	growth (PC-3 prostate) [%]	growth (SK-MEL-5 melanoma)	growth (LOX IMVI melanoma)	growth (SK-MEL-28 melanoma) [%]	growth (UACC-62 melanoma)	growth (U251 CNS) [%]
O=C(/C=C/c1cccc(Cl)c1)c1ccc(O)c(CN2CCN(c3cc4c(cc3F)c(=O)c(C(=O)O)cn4C3CC3)CC2)c1	17.5	4.36% (active)	28.7%	35.9	19.9	24.5%	11.7%	58.8	–	–
C=CC(=O)Nc1cccc(-c2nc(SC)nc(NCCc3ccc(OC)c(OC)c3)c2C#N)c1	52.3	77.5%	37.9%	71.8	53.2	-29.2% (active)	56.6%	72.3	48.1%	–
COc1ccc(-c2nc3ccc(-c4nc5ccc(N6CCN(c7ccc(F)cc7)CC6)cc5[nH]4)cc3[nH]2)cc1OC	44.7	44.3%	64.3%	117	62.7	65.6%	37.1%	90.6	60.6%	–
CC1(C)CC[C@]2(C(=O)Nc3ccccn3)CC[C@]3(C)C(=CC[C@@H]4[C@@]5(C)C/C(=C/c6cccnc6)C(=O)C(C)(C)[C@@H]5CC[C@]43C)[C@H]2C1	18.9	25.1%	45.2%	63.8	19.9	-14.8% (active)	14.9%	48.2	34.1%	–
C=CC(=O)Nc1cccc(-c2nc(SC)nc(NCc3ccccc3)c2C#N)c1	58.4	62.2%	19.6%	54.8	74.8	74%	65.8%	82.4	–	–
COc1ccc(CCNc2nc3c(c(=O)n(Cc4ccc(Br)cc4)c(=O)n3C)n2C)cc1OC	102	103%	84.5%	94.5	–	68%	94.5%	99	74.8%	–
COc1cc(-c2ccc3c(c2)NC(=O)/C3=C\c2ccc[nH]2)ccc1O	14.1	18.9%	47.2%	34.8	–	–	-8.36% (active)	37.5	32.2%	–
COc1ccc(NC(=O)c2ccc(/C=C/C(=O)c3ncc[nH]3)cc2)cc1	35.2	3.59% (active)	75%	56.1	92.3	–	26.9%	102	78.2%	–
CSc1nc(NCCO)c(C#N)c(-c2cccc([N+](=O)[O-])c2)n1	98.7	112%	72.8%	90.7	94.7	–	91.6%	112	87%	–
O=C1NC(=S)N[C@H]1CC(=O)n1cnc2ccccc21	99.1	111%	69.7%	102	101	–	88.5%	111	93.4%	–
C=CC(=O)Nc1cccc(Nc2nc(SC)nc(-c3cccc([N+](=O)[O-])c3)c2C#N)c1	52.2	33.7%	23.2%	79.5	37.5	–	46.1%	25.3	65.7%	–
O=C1NC(=O)C(c2ccc(Cl)cc2Cl)N1 (configuration not stated)	108	106%	92.7%	97.1	104	–	104%	112	97.7%	–
N#Cc1c(-c2ccc(Cl)cc2)nc(NN=Cc2ccco2)nc1N1CCOCC1	80.3	87%	10.3%	80	68.3	–	78.7%	65.9	58.2%	–
CNC(=O)c1cc(Oc2ccc(NC(=O)Nc3ccc(Cl)c(OC(F)(F)F)c3)c(F)c2)ccn1	28.8	14%	83%	30.3	22.1	–	17.2%	13.7	5.13% (active)	–
CSc1nc(Nc2cccc(NC(=O)/C(C#N)=C/c3c(Cl)cccc3Cl)c2)c(C#N)c(-c2cccc([N+](=O)[O-])c2)n1	28.9	49.2%	47.5%	72.5	45.1	–	2.43% (active)	76.7	33.2%	–
CCOC(=O)n1cc(-c2nonc2-c2cn(C)c3ncccc23)c2ccccc21	60.2	79.5%	61.6%	89.3	–	–	84.3%	104	64.6%	–
O=C(/C=C/c1cc(CN2CCOCC2)c(O)c2ncccc12)c1cc(CN2CCOCC2)c(O)c2ncccc12	16.2	16.8%	32.2%	20.7	23.7	–	19.3%	–	10.1%	–
FC(F)(F)c1nc2c(NCc3ccc(-c4ccccc4)cc3)cccc2[nH]1	68.4	84.4%	90.7%	117	–	88.4%	82.4%	92.1	72.1%	–
c1ccc(CCNc2ncnc3[nH]ncc23)cc1	105	94%	92.6%	105	67	–	89.1%	114	86.4%	–
Cc1nn(-c2ccc(F)cc2)c2ncnc(Oc3ccc(NC(=O)Nc4ccc(Cl)c(C(F)(F)F)c4)cc3)c12	111	109%	88.1%	98.9	–	99.1%	99.4%	102	96.6%	–
COC(=O)c1cccc(NC(=O)c2ccc(-c3cccc(N)c3)o2)c1	96.6	107%	93.2%	95.5	–	81.8%	99.6%	102	91.4%	–
COc1ccc(CCNc2nc(SC)nc(-c3cccc([N+](=O)[O-])c3)c2C#N)cc1OC	90.9	93.6%	61.8%	71.9	75.2	–	88.6%	91.8	80.8%	–
COC(=O)[C@@H]1CCCN1C(=O)[C@@H]1CCCN1C(=O)[C@H](Cc1ccccc1)NC(=S)Nc1cc(C(F)(F)F)cc(C(F)(F)F)c1	76.4	74.7%	73.8%	33.3	–	–	88.5%	85.3	85.3%	–
O=C(/C=C/c1ccccc1)c1ccc(O)c(CN2CCN(c3cc4c(cc3F)c(=O)c(C(=O)O)cn4C3CC3)CC2)c1	16.9	5.56% (active)	-2.4% (active)	29.8	18.3	–	6.26% (active)	46.5	21.3%	–
O=C1Nc2ccc(Br)cc2C12Oc1ccccc1C1CC(c3ccc(F)cc3)=NN12 (configuration not stated)	79.9	93.7%	86%	90.6	–	93.3%	91.9%	105	84.6%	–
COc1ccc(O)c(N=Nc2nccs2)c1	67.3	79.7%	91%	94.9	67.3	–	60.9%	115	89.8%	–
COc1cc(/C=C/C(=O)c2cccnc2Nc2ccc(F)cc2)cc(OC)c1OC	22.2	12.5%	22.4%	61.6	–	53.7%	8.97% (active)	72.1	49.9%	–
COc1ccc(-c2nn(-c3ccc(Cl)cc3)cc2-c2nc3ccccc3[nH]2)cc1	103	84.5%	76.6%	91.9	81.5	–	82.1%	–	75.8%	–
O=c1c2c3c(sc2nc(N/N=C/c2cn(-c4ccccc4)nc2-c2ccc(Cl)cc2)n1Cc1ccccc1)CCCC3	114	110%	102%	107	–	104%	110%	112	94.7%	–
CC(C)CC1C(=O)N2CCC[C@H]2C2(O)O[C@](NC(=O)C3C=C4c5cccc6[nH]c(Br)c(c56)C[C@H]4N(C)C3)(C(C)C)C(=O)N12 (some centres not stated)	43.1	53.2%	35.5%	–	20.4	–	62.5%	–	56.4%	53.4
